An excerpt weighted towards active compounds, which were near 2.4% of everything screened.
HepG2 tox – qHTS for Inhibitors of TGF-b: Cytotox Counterscreen; HepG2 CAGA-GFP viability, ATP luminescence, 18 h; Potency, µM (top dose mostly 46.1 µM), without a hit: at the top dose activity change, negative = cytotoxicity, most hits filed as cytotoxic; 410,000 tested, 0.76% active
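CellTiter-Glo luminescence gave cytotoxicity after 18 hours at 37 degrees C. The cells were HepG2 CAGA-GFP in 1% FBS DMEM, stimulated with 500 pg/mL TGF-beta after compound addition. %Activity was normalised to no-cell wells (complete cell-killing) and DMSO (no toxicity), and curves were fitted and classified.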
TGFb inhibitor – qHTS for Inhibitors of TGF-b; 410,000 tested, 1.2% active; Potency, µM (doses to about 46.1 µM), without a hit: top-dose activity, negative = inhibition, hits mostly inhibitors; HepG2 CAGA-GFP TGF-b/SMAD3 reporter, GFP fluorescence, 18 h; TGF-beta stimulated, 500 pg/mL final; AID 588855, 2011; note: % is set by controls: 0 for no effect and ±100 for the full control effect; nearly all actives have a fitted effect of over 65% in size
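Using HEPG2 CAGA-GFP reporter cells at 1000 cells/well, we pinned test compounds, stimulated with recombinant TGF-beta (500 pg/mL final) and measured total well GFP after 18 h.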
ATXN2 expr inh – Primary qHTS for Inhibitors of ATXN expression; Potency, µM (doses to about 57 µM), without a hit: top-dose activity change, negative = inhibition, most hits filed as inhibitors; HEK-293 ATXN2-luciferase reporter, luminescence, 24 h; 360,000 tested, 0.72% active; note: % is set by controls: 0 for no effect and ±100 for the full control effect; nearly all actives have a fitted effect of over 55% in size
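qHTS (up to 57 uM final) was run with 24 h compound exposure of reporter cells at 37 °C. Each well was multiplexed: SteadyGlo luminescence measured ATXN2-luciferase expression after a fluorogenic Gly-Phe-AFC viability readout (25 uM final).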
S2 tox – Viability Counterscreen for Primary qHTS for Inhibitors of ATXN expression | S2 cells (HEK-293 line with an ATXN2-luciferase reporter) viability, CellTiter-Fluor protease fluorescence, 24 h | Potency, µM (highest dose often 56.7 µM), actives largely listed as cytotoxic | 400,000 tested, 0.49% active | AID 651635, 2014; note: nearly all actives have a fitted effect of over 40% in size
Apoferritin bind – qHTS Assay for Identification of Novel General Anesthetics. Ferritin light chain (Equus caballus), P02791. apoferritin/1-aminoanthracene competitive binding, fluorescence. Potency, µM (series often up to 77.5 µM), for the others: at the highest dose activity change, negative = displacement, hits mostly inhibitors. 350,000 tested, 0.074% active. AID 485281, 2010; note: % is set by controls: 0 for no effect and ±100 for the full control effect; nearly all actives have a fitted effect of over 20% in size
Target sequence (P02791 2-175 limits assumed): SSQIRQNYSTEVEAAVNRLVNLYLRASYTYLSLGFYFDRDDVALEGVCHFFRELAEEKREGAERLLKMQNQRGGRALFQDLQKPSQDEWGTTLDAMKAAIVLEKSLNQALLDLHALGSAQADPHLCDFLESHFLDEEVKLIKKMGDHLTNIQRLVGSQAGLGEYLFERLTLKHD
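In PBS, apoferritin at 10 uM is loaded with 1-AMA from a 50% saturated solution. After 10 min of compound exposure at ambient temperature, reduced 535 nm fluorescence indicates probe displacement.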
The depositor's hits bear a star; i = inactive; ? = inconclusive; nt = no result given; ! = not active in a repeat; [ ] = remark or other dose. Calls come from the whole dose curve; as a rule, active = well fitted curve in the direction sought with a large enough effect; inconclusive = small, poorly fitted or top-dose-only effect, or another doubt; inactive = no such curve, though single readings can be large; an effect the other way counts as inactive or inconclusive. Potency is the fitted concentration of half-maximal effect.

SMILES	HepG2 tox	TGFb inhibitor	ATXN2 expr inh	S2 tox	Apoferritin bind
O=C1CC(c2ccco2)Cc2[nH]c(=O)c(C(=O)Nc3ccccc3)cc21 (stereo not given)	-11%	6%	nt	nt	nt
O=C(Oc1ccc(Cl)c2cccnc12)c1cccc([N+](=O)[O-])c1	-56%	14µM*	-16%	i	-14%
COc1ccc(Cc2c(-c3ccco3)nc3ccc(Cl)cn23)c(C)c1	-47%	22µM*	-8%	i	nt
OC1(c2ccc(Cl)c(C(F)(F)F)c2)CCN(CCCC(c2ccc(F)cc2)c2ccc(F)cc2)CC1	nt	nt	16µM*	18µM*	4%
COc1ccc([N+](=O)[O-])cc1NC(=S)NC(NC(=O)C(c1ccccc1)c1ccccc1)C(Cl)(Cl)Cl (stereo not given)	-29%	4.5µM*	22µM*	?	-22%
COc1ccc(O[C@H]2C=C[C@@H](c3ccccc3)O[C@H]2CO/N=C2/c3cc(OC)ccc3O[C@@H](c3cccc(OC)c3)[C@H]2O)cc1	nt	nt	nt	nt	-11%[15.3 µM]
COc1ccccc1Cn1c(CNS(=O)(=O)c2ccc(C(C)C)cc2)nc2cccnc21	-13%	?	nt	nt	-6%
CCOc1ccc(NCc2cccn2-c2nnc(N3CCC(C(=O)NCCCN4C(C)CCCC4C)CC3)s2)cc1 (stereo not given)	-28%	-1%	-1%	i	-16%
Cc1ccc(Cc2c(-c3ccco3)nc3ccc(Br)cn23)cc1	-60%	?	25%	?	nt
CC(=O)Nc1ccc(N2C(=O)CC(Sc3nc4ccccc4s3)C2=O)cc1 (stereo not given)	-9%	8%	nt	i	?
CCOCCCNCc1ccc(OC)cc1	0%	3%	3%	i	-6%
Cc1ccccc1C(=O)N1CCN(c2ccc(NC(=O)c3ccc4c(c3)OCCO4)cc2)CC1	-12%	-7%	28µM*	?	1%
O=C(CSc1nccc(=O)[nH]1)Nc1cc(C(F)(F)F)ccc1N1CCOCC1	-1%	-14%	7%	i	8%
Cc1cc(NC(=O)c2ccoc2C)ccc1Br	-51%	16µM*	50%	i	nt
CCCN1CCN(CCCNC(=O)c2ccc3c(c2)sc2nc(-c4ccc(OCC)cc4)cn23)CC1	-27%	28%	nt	nt	1%
Cc1ccc(-c2nc3ccccc3[nH]2)cc1NC(=O)COc1ccccc1[N+](=O)[O-]	-75%	11µM*	nt	nt	?
CC(=O)NC(C)(c1ccccc1)c1nc(-c2cccc3cccnc23)cs1 (stereo not given)	-34%	-4%	-2%	i	nt
CN(C)CCCN(C(=O)c1ccc(C(=O)c2ccccc2)cc1)c1nc2cc3c(cc2s1)OCO3	11µM*	?	?	?	?
Oc1ccc(Br)cc1C1C=C(c2ccc3c(c2)OCO3)NC(c2ccc(F)c(Br)c2)N1 (stereo not given)	-96%	7.9µM*	nt	nt	nt
Cc1ccc(NC(=O)CSc2nc3nccnc3c(=O)n2CCc2c[nH]c3ccccc23)c(C)c1	-24%	-29%	nt	nt	-6%
COc1ccc(C(=O)c2no[n+]([O-])c2C(=O)c2ccc(OC)cc2)cc1	-95%	?	?	28µM*	?
CCn1c2ccccc2c2cc(/C=N/NC(=O)c3cc(O)cc(O)c3)ccc21	-52%	16µM*	-22%	?	72%
Nc1ccc(N2CCCCC2)cc1N1CCCCC1	-29%	10µM*	-4%	i	?
Cc1cc(C)c2nc(NNC(=O)c3ccc(S(=O)(=O)N4CCCCC4)cc3)sc2c1	-20%	?	?	i	?
COc1cccc(CNC(=O)c2cnn(-c3ncc4c(n3)-c3ccccc3CCC4)c2C)c1OC	nt	nt	nt	i	nt
SMILES	HepG2 tox	TGFb inhibitor	ATXN2 expr inh	S2 tox	Apoferritin bind
Cc1ccc(Nc2nc(N)nc(CSCCO)n2)cc1	-26%	0%	30%	i	-5%
OC(CNCCc1ccc(C(F)(F)F)cc1)COc1cccc2ccccc12 (stereo not given)	-114%	?	nt	?	-21%
Nc1nc(SCC(=O)Nc2ccc3c(c2)OCO3)n[nH]1	10µM*	-2%	8%	i	-3%
CCOc1ccc(S(=O)(=O)Nc2ccc3oc(C)c(C(=O)OCCOC)c3c2)cc1	-17%	?	-32%	?	-23%
O=C(CN(C1CCCCC1)S(=O)(=O)c1ccc(F)cc1)NCC1CCCO1 (stereo not given)	7.1µM*	4.5µM*	-6%	?	nt
COc1ccc2sc(N(CCN(C)C)C(=O)/C=C/c3cccs3)nc2c1	20µM*	?	nt	?	47%
COc1ccccc1NC(=O)Nc1nc(C(N)Cc2ccc(C(F)(F)F)cc2)cs1 (stereo not given)	20µM*	?	-1%	nt	nt
CC(NC(=O)COC(=O)Cc1ccsc1)C1CC2CCC1C2 (stereo not given)	-4%	4%	-2%	i	16µM*
Nn1cnnc1SCC(=O)Nc1ccc(C2CCCCC2)cc1	-4%	-25%	42%	i	7.1µM*
O=C1/C(=C/c2cccnc2)CC/C1=C\c1cccnc1	-13%	7%	?	?	-11%
COc1ccc(OC)c(Nc2nc(NCCCN(C)C)nc(N)c2[N+](=O)[O-])c1	16µM*	?	?	i	-4%
COc1ccc(OC)c(NC(=O)CSc2c3c(nc4cc(Cl)ccc24)CCCC3)c1	-46%	10µM*	nt	nt	-17%
CCOc1ccc(NC(=S)N=Nc2c(O)[nH]c3ccccc23)cc1	8.9µM*	7.9µM*	-32%	?	?
